# Sampled rows, rich in hits. Any-hit rate of the full collection: about 0.33%.
# IL2 activator: IL-2 activation; AID 652025; IL-2 activation reporter assay, cell-based qHTS; stimulated with anti-CD3/CD4/CD28 beads; in transgenic mouse T cells; activation, % (series mostly up to about 46 µM); hit rate 0.065% among 360,000; in the data active = activation above about 50%; note: 0% is about no effect
#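 Screening format: compound pinned onto unstimulated transgenic mouse T cells, 60 min incubation, then anti-CD3/anti-CD4/anti-CD28 bead stimulation for 18 hours at 37 degrees C, followed by EGFP and DsRed detection.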
# PKM2 act: increases activity of human pyruvate kinase M2 | P14618 | purified PKM2, Kinase-Glo ATP luminescence, activation; response scale: 0% is enzyme alone, no compound | Potency, µM (top dose mostly 57.5 µM), for inactives: at the top dose activation, usual class: activators | hit rate 0.34% among 260,000; note: potency is the fitted concentration of half-maximal effect; % is set by controls: 0 for no effect and ±100 for the full control effect; nearly all actives have a fitted effect of over 55% in size
# Target sequence (P14618 whole entry, looked up): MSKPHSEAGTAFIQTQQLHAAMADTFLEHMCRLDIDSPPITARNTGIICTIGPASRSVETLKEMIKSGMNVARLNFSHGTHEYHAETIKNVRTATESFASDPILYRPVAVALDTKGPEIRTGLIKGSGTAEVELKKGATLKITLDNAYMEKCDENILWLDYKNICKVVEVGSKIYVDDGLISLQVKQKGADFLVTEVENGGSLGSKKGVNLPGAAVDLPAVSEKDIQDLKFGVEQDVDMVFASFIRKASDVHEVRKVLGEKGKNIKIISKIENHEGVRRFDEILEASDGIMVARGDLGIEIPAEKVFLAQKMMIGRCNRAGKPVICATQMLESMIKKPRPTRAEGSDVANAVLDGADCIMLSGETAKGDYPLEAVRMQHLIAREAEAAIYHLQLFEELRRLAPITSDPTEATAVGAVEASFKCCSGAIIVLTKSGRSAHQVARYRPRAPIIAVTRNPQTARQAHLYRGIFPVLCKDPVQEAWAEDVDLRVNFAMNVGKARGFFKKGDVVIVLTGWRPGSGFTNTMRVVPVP
#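 hPK-M2, >95% pure; 0.1 mM ADP / 0.5 mM PEP final; imidazole pH7.2 buffer w/ 7 mM MgCl2, 50 mM KCl; 1 h RT; Kinase-Glo lum. Intermediate enzyme activity for dual inhibitor/activator qHTS.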
# ASM inhibitor: human S-ASM enzyme inhibition; placental ASM, HMU-PC fluorogenic substrate, 60 min; hit rate 0.006% among 340,000; Potency, µM (series often up to 57.5 µM), without a hit: at the top dose activity change, negative = inhibition, actives largely listed as inhibitors; note: potency is the fitted concentration of half-maximal effect
#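 HMU-PC0 cleavage (9 uM final) by human placental ASM, 60 min at 37 °C following 10 min compound exposure at RT; stopped at pH 10, fluorescence Ex 386/Em 447 nm.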
# * marks the source's active call; other numbers are inactive results; i = inactive; x = no result shown. Unless noted, calls come from the whole dose curve; as a rule, active = well fitted curve in the direction sought with a large enough effect; inconclusive = small, poorly fitted or top-dose-only effect, or another doubt; inactive = no such curve, though single readings can be large; an effect the other way counts as inactive or inconclusive.
SMILES,IL2 activator,PKM2 act,ASM inhibitor
O=C1NC(=O)N(c2ccccc2)C(=O)/C1=C\c1ccc2c3c(cccc13)CC2,x,15%,x
COc1ccc(N2C(=O)/C(=C/c3cccs3)C(=O)NC2=S)cc1,-5,14µM*,-3%
COc1ccc(N2C(=O)/C(=C/C=C/c3ccccc3[N+](=O)[O-])C(=O)NC2=S)cc1,0,20µM*,-8%
COCCCNC(=O)c1c(NC(=O)c2ccccc2)n(Cc2ccccc2)c2nc3ccccc3nc12,68*,x,141%
CC(=O)c1c(O)n(C)c(=S)n(-c2ccccc2)c1=O,0,-10%,4%
Cc1c(Cl)cccc1NC(=S)N1CC2CC(C1)c1cccc(=O)n1C2 (centres undefined),0,-16%,6%
Nc1ccc(CC2=NCCN2)cc1,1,x,0%
O=C1NC(=O)N(c2ccccc2)C(=O)/C1=C/c1ccc(Sc2ccccc2)o1,96*,28µM*,1%
Nc1ccc2c3c(cccc13)CC2,83*,-2%,24%
O=Cc1cn(Cc2ccccc2F)c2ccccc12,0,-6%,0%
Cc1c(C(c2ccc(Cl)cc2Cl)c2c(O)c3ccccc3oc2=O)c(=O)n(-c2ccccc2)n1C (centres undefined),1,8%,7%
Cc1cc(/C=C2/C(=O)NC(=O)N(c3ccc(Br)cc3)C2=O)c(C)n1C,10,1%,-1%
COc1ccc(N2C(=O)/C(=C/c3ccc(N(C)C)o3)C(=O)NC2=S)cc1,5,x,-6%
Cc1c(N=Cc2c(O)n(C3CCCCC3)c(=O)[nH]c2=O)c(=O)n(-c2ccccc2)n1C,62*,0%,5%
O=c1[nH]c(O)c(/C=C2\C=Nc3ccc(OCc4ccccc4)cc32)c(=O)[nH]1,193*,0%,-14%
CCc1nc2ccccc2c(=O)n1-c1ccc2ccccc2c1,-1,7%,0%
CC(=NCCc1ccccc1)c1c(O)[nH]c(=O)[nH]c1=O,-4,28µM*,4%
Cc1ccc(OCC(=O)N2CCN(Cc3ccc4c(c3)OCO4)CC2)cc1,-1,-3%,2%
CCOC(=O)c1c(/N=C/c2c(O)n(-c3cccc(C)c3)c(=O)[nH]c2=O)sc2c1CCCC2,1,-1%,8%
Nc1c(Br)cc2c3c(cccc13)-c1ccccc1-2,82*,x,-22%
COCCOC(=O)c1c(N)n(Cc2ccccc2)c2nc3ccccc3nc12,1,-1%,i
COC(=O)C1=C(c2ccc(C(C)=O)cc2)C[C@@H]2CC[C@H]1N2C(=O)NCc1ccco1,0,x,-1%
CC(C)n1c(O)c(C2c3cc(Cl)ccc3Oc3[nH]c(=O)n(C(C)C)c(=O)c32)c(=O)[nH]c1=O (centres undefined),-2,14µM*,4%
CC(OC(=O)c1cn(C)c2ccccc12)C(=O)N(C)c1ccccc1 (centres undefined),-1,x,2%
NC1=NC(c2cccnc2)n2c(nc3ccccc32)N1 (centres undefined),0,2%,3%
SMILES,IL2 activator,PKM2 act,ASM inhibitor
COc1cccc(-n2c(O)c(C=NCCN3CCNCC3)c(=O)[nH]c2=S)c1,-1,x,2%
CCC(=NCCc1ccccc1)c1c(O)[nH]c(=O)[nH]c1=O,-5,-1%,-1%
O=C1NC(=O)N(c2cccc(Cl)c2)C(=O)/C1=C\c1ccc(Sc2nc3ccccc3[nH]2)o1,-8,19%,-11%
COc1cc([C@@H]2c3cc4c(cc3[C@@H](OC)[C@H]3COC(=O)[C@H]23)OCO4)cc(OC)c1O,0,32µM*,3%
CC(=O)O[C@H]1CC[C@]2(C)C3CC[C@@]4(C)C(C[C@@H](O)[C@@H]4O)C3[C@@H](OC(C)=O)C[C@H]2C1 (some centres undefined),0,x,x
CCOc1cc(CNC(C)C(O)c2ccccc2)cc(Cl)c1OCC (centres undefined),-1,-7%,0%
CC(=O)c1c(O)n(-c2cccc(Cl)c2)c(=O)[nH]c1=O (tested in a mixture with another compound),0,1%,0%
COc1cc2c(cc1C=O)OCO2,-1,-6%,18%
c1ccc2c(c1)-c1cccc3cccc-2c13,-1,x,131%
CCOC(=O)c1c(/N=C/C2C(=O)NC(=O)NC2=O)sc2c1CCC2,76*,5%,0%
Cc1cc(/C=C2\C(=O)NC(=O)N(c3cccc(Br)c3)C2=O)c(C)n1C,68*,-5%,-3%
O=C1NC(=O)N(c2ccc3c(c2)OCO3)C(=O)/C1=C\c1ccc(-c2ccccc2C(=O)O)o1,-1,25µM*,10%
CC(Cc1ccccc1)NC(N)=O (centres undefined),0,13%,2%
COc1ccccc1/C=C1\C(=O)NC(=S)N(c2ccccc2)C1=O,-1,x,-1%
CCOc1cc(C=C2C(=O)NC(=S)NC2=O)ccc1O,-1,x,-2%
COC(=O)Cn1cc(/C=C2\C(=O)NC(=O)N(c3ccc(OC)cc3)C2=O)c2ccccc21,92*,x,-3%
CN(CCc1ccccc1)Cc1c[nH]c2ccccc12,-4,0%,2%
CC(Cc1ccccc1)NC(=O)/C=C/c1ccc(Cl)cc1 (centres undefined),87*,2%,-1%
Cc1c(N=Cc2c(O)n(CCc3ccccc3)c(=O)[nH]c2=O)c(=O)n(-c2ccccc2)n1C,0,2%,4%
O=C1NC(=O)N(c2ccc3c(c2)OCO3)C(=O)/C1=C/c1ccc(N2CCCCC2)o1,1,5%,-12%
O=c1[nH]c(O)c(C=NCCc2ccccc2)c(=O)[nH]1,0,-6%,-2%
COc1ccc(N2C(=O)NC(=O)/C(=C\c3cn(C)c4ccccc34)C2=O)cc1,2,x,1%
COc1cc2c(C(=O)N3CCN(C)CC3)c(C)n(C)c2cc1Br,0,7%,4%
